Values without a mark were called inactive.

The record followed here is the supplement of paper PMC11001985.

Compound in the test: C#CCNC(=O)CCSSCCC(=O)NCCc1ccc(C=O)c(C=O)c1
Nature of the test: lysine labeling ratio R10:1 (500 µM / 50 µM probe), SILAC-ABPP in living cells; higher = lower intrinsic lysine reactivity toward the probe, active = 2 or less. To be noted: HeLa; probe concentrations 500 vs 50 µM. An outline of the steps: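 With forward and reverse label swaps, light and heavy SILAC HeLa cells, alive and in PBS at room temperature, were exposed to either 500 µM or 50 µM of an alkyne-tagged lysine probe bearing a disulfide link. After mixing, lysates were clicked to biotin-azide, cut with trypsin, pulled down on neutravidin, freed with DTT, alkylated and analysed on a TIMS-TOF Pro by LC-MS/MS. The per-lysine value R is the median over forward and reverse replicates of the filtered median high-probe/low-probe MS1 peptide ratio. It is capped at 20.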

Chain of UniProt P21333 (P21333 whole entry): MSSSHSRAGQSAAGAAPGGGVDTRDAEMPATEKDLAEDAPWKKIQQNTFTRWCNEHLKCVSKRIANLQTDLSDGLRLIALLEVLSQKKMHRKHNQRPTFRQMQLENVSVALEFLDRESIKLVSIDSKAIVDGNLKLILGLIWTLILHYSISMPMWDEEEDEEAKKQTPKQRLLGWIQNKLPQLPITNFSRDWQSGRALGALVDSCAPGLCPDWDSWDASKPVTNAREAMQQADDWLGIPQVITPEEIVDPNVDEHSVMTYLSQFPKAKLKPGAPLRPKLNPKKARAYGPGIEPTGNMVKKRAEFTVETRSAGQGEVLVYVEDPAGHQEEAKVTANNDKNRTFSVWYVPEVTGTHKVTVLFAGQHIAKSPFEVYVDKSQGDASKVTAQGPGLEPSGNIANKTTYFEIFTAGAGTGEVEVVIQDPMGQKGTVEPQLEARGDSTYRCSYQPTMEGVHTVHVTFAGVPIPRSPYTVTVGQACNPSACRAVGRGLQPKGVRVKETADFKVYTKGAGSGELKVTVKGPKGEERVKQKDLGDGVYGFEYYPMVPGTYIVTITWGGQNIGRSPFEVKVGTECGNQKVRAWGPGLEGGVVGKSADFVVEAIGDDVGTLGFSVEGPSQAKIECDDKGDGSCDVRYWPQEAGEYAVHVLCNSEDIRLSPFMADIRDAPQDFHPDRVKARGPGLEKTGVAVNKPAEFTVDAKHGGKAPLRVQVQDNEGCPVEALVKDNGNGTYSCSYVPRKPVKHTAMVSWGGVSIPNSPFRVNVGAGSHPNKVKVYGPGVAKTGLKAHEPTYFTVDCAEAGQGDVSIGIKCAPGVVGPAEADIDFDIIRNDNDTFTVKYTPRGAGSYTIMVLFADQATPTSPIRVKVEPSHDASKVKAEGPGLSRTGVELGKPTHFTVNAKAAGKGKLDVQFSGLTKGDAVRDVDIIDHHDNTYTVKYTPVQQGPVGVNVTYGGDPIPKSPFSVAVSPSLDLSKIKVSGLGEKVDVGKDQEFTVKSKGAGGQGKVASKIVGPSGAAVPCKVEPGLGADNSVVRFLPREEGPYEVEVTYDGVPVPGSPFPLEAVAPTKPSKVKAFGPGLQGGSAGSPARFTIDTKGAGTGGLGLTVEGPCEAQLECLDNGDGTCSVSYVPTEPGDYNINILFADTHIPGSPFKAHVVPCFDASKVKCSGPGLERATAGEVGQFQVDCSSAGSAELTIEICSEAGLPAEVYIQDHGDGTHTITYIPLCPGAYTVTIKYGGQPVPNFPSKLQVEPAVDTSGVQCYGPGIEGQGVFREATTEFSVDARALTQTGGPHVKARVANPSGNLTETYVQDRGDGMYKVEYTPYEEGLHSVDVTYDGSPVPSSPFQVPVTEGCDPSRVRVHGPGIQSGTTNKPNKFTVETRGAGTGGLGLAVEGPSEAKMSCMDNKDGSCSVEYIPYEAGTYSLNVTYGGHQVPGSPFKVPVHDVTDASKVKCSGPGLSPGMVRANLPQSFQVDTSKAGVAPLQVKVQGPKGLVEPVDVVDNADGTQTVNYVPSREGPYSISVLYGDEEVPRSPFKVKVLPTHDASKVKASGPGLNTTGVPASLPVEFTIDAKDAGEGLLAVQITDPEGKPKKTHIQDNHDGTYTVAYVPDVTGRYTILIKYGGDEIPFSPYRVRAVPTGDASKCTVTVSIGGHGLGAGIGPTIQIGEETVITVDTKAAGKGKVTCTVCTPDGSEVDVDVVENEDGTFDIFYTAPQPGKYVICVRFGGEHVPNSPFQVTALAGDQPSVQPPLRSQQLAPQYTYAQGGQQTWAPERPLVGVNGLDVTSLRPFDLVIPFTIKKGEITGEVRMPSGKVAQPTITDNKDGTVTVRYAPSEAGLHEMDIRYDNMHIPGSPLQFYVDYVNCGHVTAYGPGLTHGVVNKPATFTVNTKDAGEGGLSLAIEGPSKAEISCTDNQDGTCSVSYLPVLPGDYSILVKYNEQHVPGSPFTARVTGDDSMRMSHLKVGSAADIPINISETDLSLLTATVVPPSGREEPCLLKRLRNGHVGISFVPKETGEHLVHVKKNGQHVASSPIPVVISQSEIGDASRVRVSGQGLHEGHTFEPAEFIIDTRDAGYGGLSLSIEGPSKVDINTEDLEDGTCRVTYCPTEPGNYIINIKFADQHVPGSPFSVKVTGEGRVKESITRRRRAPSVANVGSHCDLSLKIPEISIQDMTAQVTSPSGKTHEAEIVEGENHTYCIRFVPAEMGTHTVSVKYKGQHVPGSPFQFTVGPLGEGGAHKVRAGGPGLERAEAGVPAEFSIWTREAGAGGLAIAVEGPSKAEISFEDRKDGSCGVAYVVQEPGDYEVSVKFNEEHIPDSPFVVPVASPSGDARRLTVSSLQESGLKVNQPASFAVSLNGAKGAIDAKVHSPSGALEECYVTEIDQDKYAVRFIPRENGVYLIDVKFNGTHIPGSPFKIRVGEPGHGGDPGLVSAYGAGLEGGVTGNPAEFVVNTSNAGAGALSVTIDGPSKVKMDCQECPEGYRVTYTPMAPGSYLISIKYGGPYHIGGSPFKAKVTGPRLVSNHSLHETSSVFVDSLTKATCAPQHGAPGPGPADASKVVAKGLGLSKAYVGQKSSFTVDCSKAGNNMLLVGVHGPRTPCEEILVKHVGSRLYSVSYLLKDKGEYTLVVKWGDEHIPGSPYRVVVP
Chain of UniProt O14786 (O14786 whole entry): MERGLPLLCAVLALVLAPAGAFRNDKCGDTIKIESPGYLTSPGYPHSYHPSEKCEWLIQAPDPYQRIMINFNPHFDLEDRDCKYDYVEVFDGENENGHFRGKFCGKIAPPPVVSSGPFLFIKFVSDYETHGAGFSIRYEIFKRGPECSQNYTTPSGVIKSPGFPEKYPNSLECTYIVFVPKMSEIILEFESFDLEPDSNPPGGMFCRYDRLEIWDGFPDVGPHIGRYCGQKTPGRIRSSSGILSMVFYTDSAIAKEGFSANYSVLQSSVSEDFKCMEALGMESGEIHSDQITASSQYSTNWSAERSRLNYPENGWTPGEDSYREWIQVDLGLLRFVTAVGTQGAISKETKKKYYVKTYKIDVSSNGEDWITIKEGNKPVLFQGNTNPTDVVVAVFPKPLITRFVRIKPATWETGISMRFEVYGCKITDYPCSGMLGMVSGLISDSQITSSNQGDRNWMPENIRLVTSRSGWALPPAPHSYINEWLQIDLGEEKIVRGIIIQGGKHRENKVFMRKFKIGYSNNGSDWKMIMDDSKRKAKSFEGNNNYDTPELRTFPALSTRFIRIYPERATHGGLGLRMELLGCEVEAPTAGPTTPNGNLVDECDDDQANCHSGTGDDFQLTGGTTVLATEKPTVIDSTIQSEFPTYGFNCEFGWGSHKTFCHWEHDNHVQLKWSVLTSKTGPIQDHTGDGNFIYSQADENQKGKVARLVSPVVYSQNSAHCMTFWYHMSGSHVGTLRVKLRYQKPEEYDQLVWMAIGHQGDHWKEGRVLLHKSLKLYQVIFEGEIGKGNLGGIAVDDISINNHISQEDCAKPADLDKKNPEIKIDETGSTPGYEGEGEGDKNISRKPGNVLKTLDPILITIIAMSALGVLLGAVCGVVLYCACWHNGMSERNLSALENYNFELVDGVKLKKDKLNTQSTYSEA
Chain of UniProt Q6YHK3 (Q6YHK3 whole entry): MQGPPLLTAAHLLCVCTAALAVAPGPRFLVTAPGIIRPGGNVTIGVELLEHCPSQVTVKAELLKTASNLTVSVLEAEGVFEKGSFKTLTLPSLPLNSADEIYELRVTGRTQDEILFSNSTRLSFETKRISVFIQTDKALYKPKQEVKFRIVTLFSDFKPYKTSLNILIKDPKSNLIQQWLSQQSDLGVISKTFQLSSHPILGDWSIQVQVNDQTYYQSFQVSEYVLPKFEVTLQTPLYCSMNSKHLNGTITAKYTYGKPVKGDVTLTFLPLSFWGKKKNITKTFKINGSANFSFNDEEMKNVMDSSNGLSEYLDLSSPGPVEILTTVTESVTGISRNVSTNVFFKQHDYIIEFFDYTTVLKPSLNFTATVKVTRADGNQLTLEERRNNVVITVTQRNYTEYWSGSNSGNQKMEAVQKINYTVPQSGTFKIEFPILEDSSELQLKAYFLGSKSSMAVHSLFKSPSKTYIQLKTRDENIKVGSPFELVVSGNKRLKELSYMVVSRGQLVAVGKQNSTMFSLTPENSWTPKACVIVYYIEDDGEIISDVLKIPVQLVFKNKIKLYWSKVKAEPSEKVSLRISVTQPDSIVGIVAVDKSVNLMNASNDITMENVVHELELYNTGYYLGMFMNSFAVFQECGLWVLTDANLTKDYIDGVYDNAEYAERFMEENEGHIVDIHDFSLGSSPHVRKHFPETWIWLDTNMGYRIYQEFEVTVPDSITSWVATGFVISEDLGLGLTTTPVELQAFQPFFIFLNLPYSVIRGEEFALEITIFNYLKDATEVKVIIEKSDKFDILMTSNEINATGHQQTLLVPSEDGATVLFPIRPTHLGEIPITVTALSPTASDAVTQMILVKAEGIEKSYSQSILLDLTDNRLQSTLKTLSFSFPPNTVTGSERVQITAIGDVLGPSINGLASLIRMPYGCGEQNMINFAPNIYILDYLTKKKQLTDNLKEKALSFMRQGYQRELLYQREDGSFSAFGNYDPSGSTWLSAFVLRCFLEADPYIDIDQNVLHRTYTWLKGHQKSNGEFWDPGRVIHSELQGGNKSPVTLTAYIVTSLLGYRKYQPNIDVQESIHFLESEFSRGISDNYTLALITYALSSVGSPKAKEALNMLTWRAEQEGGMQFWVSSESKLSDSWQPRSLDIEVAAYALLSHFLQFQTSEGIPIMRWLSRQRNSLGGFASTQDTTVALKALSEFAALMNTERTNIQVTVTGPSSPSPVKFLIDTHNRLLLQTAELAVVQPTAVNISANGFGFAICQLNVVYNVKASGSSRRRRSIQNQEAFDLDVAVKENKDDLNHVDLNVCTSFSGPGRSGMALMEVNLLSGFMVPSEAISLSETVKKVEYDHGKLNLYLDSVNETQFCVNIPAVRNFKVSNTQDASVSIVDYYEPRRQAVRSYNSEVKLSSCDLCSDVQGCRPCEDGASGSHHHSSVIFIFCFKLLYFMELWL

For “FAT4 (lysine site: K2566) (UniProt Q6V0I7)”, the “lysine labeling ratio R10:1” value is 2.59. The value for “NRP1 (lysine site: K407) (UniProt O14786)” was 3.76. The value for “RPSA (lysine site: K89) (UniProt P08865)” was 4.12; that for “RPS19 (lysine site: K144) (UniProt P39019)” was 1.75 (active); that for “LAMC1 (lysine site: K1041) (UniProt P11047)” was 2.18.

In the case of “CKAP4 (lysine site: K339) (UniProt Q07065)”, the “lysine labeling ratio R10:1” value was 1.14 (active). Consider “SPTAN1 (lysine site: K1784) (UniProt Q13813)”, for which the “lysine labeling ratio R10:1” value was 1.22 (active). With “HSPA5 (lysine site: K213) (UniProt P11021)”, the “lysine labeling ratio R10:1” value is 5.61. As for “RCC2 (lysine site: K124) (UniProt Q9P258)”, the figure is 1.8 (active). For “NUMA1 (lysine site: K1625) (UniProt Q14980)”, the “lysine labeling ratio R10:1” value is 3.65. Consider “CCT3 (lysine site: K427) (UniProt P49368)”, for which the “lysine labeling ratio R10:1” value was 0.772 (active). Turning to “MAP4 (lysine site: K946) (UniProt P27816)”, the “lysine labeling ratio R10:1” value is 1.95 (active). The value for UniProt P16144 (lysine site: K392) was 0.94 (active). For the target “NRP1 (lysine site: K504) (UniProt O14786)”, the “lysine labeling ratio R10:1” value is 6.03.

With F2 (lysine site: K599) (UniProt P00734), the “lysine labeling ratio R10:1” value was 6.29. As for “TFPI (lysine site: K101) (UniProt P10646)”, the figure is 7.9. As for UniProt P02768 (lysine site: K229), the “lysine labeling ratio R10:1” value was 5.69. As for “LAMB1 (lysine site: K1778) (UniProt P07942)”, the figure is 1.01 (active); as for “SDC2 (lysine site: K141) (UniProt P34741)”, 1.35 (active); as for “PARK7 (lysine site: K188) (UniProt Q99497)”, 1.98 (active). For the target “FBLN1 (lysine site: K187) (UniProt P23142)”, the “lysine labeling ratio R10:1” value is 2.05. “IGSF8 (lysine site: K194) (UniProt Q969P0)”: the “lysine labeling ratio R10:1” value is 1 (active).

UniProt P62826 (lysine site: K71): the “lysine labeling ratio R10:1” value was 2.74.

With UniProt P26639 (lysine site: K213), the “lysine labeling ratio R10:1” value was 0.782 (active). As for “MARS (lysine site: K726) (UniProt P56192)”, the “lysine labeling ratio R10:1” value is 0.748 (active). On to “FKBP4 (lysine site: K390) (UniProt Q02790)”, for which the “lysine labeling ratio R10:1” value is 3.84.

For “CTNNA1 (lysine site: K16) (UniProt P35221)”, the “lysine labeling ratio R10:1” value was 3.72.

Take UniProt Q15149 (lysine site: K2154): the “lysine labeling ratio R10:1” value was 1.47 (active). In the case of “ENO1 (lysine site: K420) (UniProt P06733)”, the “lysine labeling ratio R10:1” value was 2.65.

As for “SLC25A5 (lysine site: K245) (UniProt P05141)”, the “lysine labeling ratio R10:1” value was 2.26. Take “EPHA7 (lysine site: K272) (UniProt Q15375)”: the “lysine labeling ratio R10:1” value is 2.33.

“PPIA (lysine site: K49) (UniProt P62937)”: the “lysine labeling ratio R10:1” value was 3.03. The value for “TKT (lysine site: K144) (UniProt P29401)” was 10.4; that for UniProt P62244 (lysine site: K32) was 4.35; that for UniProt P62854 (lysine site: K113) was 7.15. In the case of “CHMP2A (lysine site: K64) (UniProt O43633)”, the “lysine labeling ratio R10:1” value is 5.72. As to “FLNA (lysine site: K724) (UniProt P21333)”, the “lysine labeling ratio R10:1” value was 1.76 (active).

As for “FBL (lysine site: K131) (UniProt P22087)”, the “lysine labeling ratio R10:1” value is 2.15. As to “PABPC1 (lysine site: K157) (UniProt P11940)”, the “lysine labeling ratio R10:1” value was 1.38 (active).

With “FZD6 (lysine site: K149) (UniProt O60353)”, the “lysine labeling ratio R10:1” value was 0.883 (active). For the target “DYNC1H1 (lysine site: K2239) (UniProt Q14204)”, the “lysine labeling ratio R10:1” value is 6.84. On to “FLNA (lysine site: K2000) (UniProt P21333)”, for which the “lysine labeling ratio R10:1” value is 1.14 (active). With “SERBP1 (lysine site: K72) (UniProt Q8NC51)”, the “lysine labeling ratio R10:1” value is 1.17 (active).

For the target “RPL34 (lysine site: K85) (UniProt P49207)”, the “lysine labeling ratio R10:1” value was 1.67 (active). In the case of “CD109 (lysine site: K1291) (UniProt Q6YHK3)”, the “lysine labeling ratio R10:1” value was 2.41.

Regarding “CDCP1 (lysine site: K369) (UniProt Q9H5V8)”, the “lysine labeling ratio R10:1” value was 2.97.
